Data from ChEMBL document CHEMBL1157539, “Thousands of chemical starting points for antimalarial lead identification” (Nature, 2010).

Assays:
Format in all cases: functional
Plasmodium falciparum [1] = assay: GSK_TCMDC: Inhibition of Plasmodium falciparum 3D7 in whole red blood cells, using parasite LDH activity as an index of growth. Test compounds present at 2uM
Plasmodium falciparum [2] = assay: GSK_TCMDC: Inhibition of Plasmodium falciparum Dd2 in whole red blood cells, using parasite LDH activity as an index of growth. Test compounds present at 2uM
HepG2 = assay: GSK_TCMDC: Percent inhibition of human HepG2 cell line. Test compounds present at 10uM.

| Structure (SMILES) | Inhibition (Plasmodium falciparum [1]) | Inhibition (Plasmodium falciparum [2]) | Inhibition (HepG2) |
| --- | --- | --- | --- |
| Cc1[nH]c(C)c(-c2ccc(OCc3ccccc3)cc2)c(=O)c1Br | 97% | 96% | 19% |
| CC(C)(C)CC(C)(C)c1ccc(O)c(C(=O)Nc2ccc([N+](=O)[O-])cc2)c1 | 97% | 99% | 80% |
| CCc1ccccc1N1CCN(CCCC(=O)c2ccc(NC(=O)c3cc(Cl)cc(Cl)c3)cc2)CC1 | 99% | 46% | 16% |
| Cc1ccccc1Oc1nc2ccccc2nc1SCC(=O)NC(C)C | 97% | 55% | 0% |
| CN(C)CCNCc1cccc(-c2ccc3c(Nc4ccc(Oc5ccccn5)cc4)ccnc3c2)c1 | 99% | 100% | 27% |
| COc1ccc(Nc2ccnc3cc(-c4ccccn4)ccc23)cc1OC.Cl | 91% | 26% | 14% |
| CCCCCCCN1CC[C@@H](CCCc2ccnc3ccc(OCCCCN/C(N)=N/O)cc23)[C@@H](CC)C1.O=C(O)C(=O)O | 90% | 39% | 27% |
| Fc1c(CNCC2CCN(CC3CCCCC3)CC2)cccc1C(F)(F)F.O=C(O)C(F)(F)F | 93% | 7% | 35% |
| CCCCCCc1cc2cc(-c3csc(C=Cc4ccccc4)n3)c(=O)oc2cc1O | 96% | 75% | 17% |
| CCCN(CCCN(CCCN(CCC)C(C)C)c1cc(C)nc(Nc2ccc(Cl)cc2)n1)C(C)C.O=C(O)C(=O)O | 100% | 99% | 39% |
| COc1c(C2CCN(CCCCNC(=O)c3cc(-c4ccc(Cl)cc4)oc3C)CC2)ccc2c1CCCC2 | 97% | 27% | 93% |
| CCCc1cc(NC2CCN(C)CC2)nc(Nc2ccc(F)cc2)n1 | 95% | 16% | 20% |
| Cc1cc(NCCC(=O)NCc2cccc(F)c2)nc(NCCc2ccc(F)cc2)n1.O=C(O)C(F)(F)F | 89% | 2% | 0% |
| CC(Nc1ccnc2cc(Cl)ccc12)c1ccc(S(N)(=O)=O)cc1 (stereo unspecified) | 96% | 21% | 5% |
| CN1CCC(N2CCN(Cc3ccc(-c4ccc(-c5nc6ccccc6[nH]5)s4)cc3)CC2)CC1.O=C(O)C(F)(F)F | 100% | 100% | 62% |
| Cc1noc(C)c1-c1cccc(CNCc2cccc(-c3ccc(-c4nc5ccccc5[nH]4)s3)c2)c1.O=C(O)C(F)(F)F | 100% | 29% | 24% |

| Structure (SMILES) | Inhibition (Plasmodium falciparum [1]) | Inhibition (Plasmodium falciparum [2]) | Inhibition (HepG2) |
| --- | --- | --- | --- |
| Br.c1cc(Nc2nc(-c3ccc(-c4csc(Nc5ccncc5)n4)cc3)cs2)ccn1 | 100% | 99% | 91% |
| O=C(NC1CCCCC1)N(Cc1cccc(-c2ccc(CNC3CCCC3)cc2)c1)C1CCN(Cc2ccccc2)CC1.O=C(O)C(F)(F)F | 98% | 89% | 37% |
| CN(CCNCc1ccc(-c2cccc(-c3nc4ccccc4[nH]3)c2)cc1)S(C)(=O)=O.O=C(O)C(F)(F)F | 100% | 29% | 9% |
| Clc1cc(Cl)c2cc(CNCCCNc3ccc4ccccc4n3)[nH]c2c1.O=C(O)C(F)(F)F | 99% | 54% | 98% |
| CC(O)C1CCCCN1C(=O)c1ccc(-c2ccc(-c3nc4ccccc4[nH]3)s2)cc1 (stereo unspecified) | 100% | 98% | 33% |
| O=C(c1cc(-c2ccco2)n[nH]1)N1CCN(S(=O)(=O)c2ccc(Cl)cc2)CC1 | 96% | 95% | 0% |
| O=C(/C=C/c1ccc(Cl)c(Cl)c1)NCCCCCN1CCCC(CNS(=O)(=O)c2cccc(C(F)(F)F)c2)C1 (stereo unspecified) | 92% | 0% | 73% |
| COc1ccc2nc(N=C3NC4(c5ccccc5)NC(=Nc5nc6ccc(OC)cc6[nH]5)NC4(c4ccccc4)N3)[nH]c2c1.O=C(O)C(F)(F)F (stereo unspecified) | 100% | 85% | 0% |
| CCCCCCCCCCS(=O)(=O)N[C@H](COCc1cccc(Oc2ccccc2)c1)COP(=O)([O-])OC.[Li+] | 87% | 0% | 0% |
| CS(=O)(=O)c1ccccc1CNC(=O)c1cccc(-c2ccc(-c3nc4cc(C(F)(F)F)ccc4[nH]3)cc2)c1 | 95% | 7% | 86% |
| COc1cccc(C(=O)Nc2ccc(Nc3nc(C)cc(N4CCCCC4)n3)cc2)c1OC | 92% | 27% | 47% |
| CCOc1ccccc1N1CCN(CCCNC(=O)/C(=C/C=C/c2cc3cc(Cl)c(Cl)cc3[nH]2)OC)CC1 | 98% | 93% | 45% |
| CCOc1c(CNCCCNc2cc(O)c3ccccc3n2)cc(Br)cc1OC | 80% | 18% | 10% |
| COc1ccccc1N1CCN(Cc2c(NC(C)=O)sc(C)c2C)CC1 | 95% | 80% | 9% |
| CN(C)CC(=O)N(Cc1ccc(Cl)c(Cl)c1)Cc1csc(-c2ccc(CNCc3ccccc3)cc2)n1.O=C(O)C(F)(F)F | 96% | 32% | 30% |
| Cc1[nH]c2ccc(C#N)cc2c(=O)c1Br | 91% | 61% | 2% |
